From article PMC7862700, “An all-to-all approach to the identification of sequence-specific readers for epigenetic DNA modifications on cytosine”

biological target: T1, ELF5 (Homo sapiens, UniProt Q9UKW6-2 1-255); assay: DAPPL (digital affinity profiling via proximity ligation, sequencing); 10 mM Tris-HCl pH 7.5, 50 mM NaCl, 1 mM DTT, 4% glycerol, room temperature, 30 min; GST-TFs on glutathione beads, 16-mer random dsDNA library, 0.1% formaldehyde crosslink after washing; high values mean tight binding; conditions: protein: recombinant; tags: N-terminal GST; dsDNA, one strand shown
T1 sequence: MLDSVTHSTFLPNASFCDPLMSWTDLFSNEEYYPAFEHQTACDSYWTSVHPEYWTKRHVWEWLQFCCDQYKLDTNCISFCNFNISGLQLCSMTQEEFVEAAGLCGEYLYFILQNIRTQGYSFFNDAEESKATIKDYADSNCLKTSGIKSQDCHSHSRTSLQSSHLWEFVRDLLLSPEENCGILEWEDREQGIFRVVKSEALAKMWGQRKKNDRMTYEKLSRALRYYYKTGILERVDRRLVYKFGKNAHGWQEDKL
Method in brief: (§1)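 Pools of DNA-barcoded human transcription factors, expressed in yeast as GST fusions on glutathione beads and combined with a tag-only sample, were incubated with 200 nmole of a 16-mer random double-stranded DNA library. Incubation took 30 min at room temperature in Tris/NaCl/DTT/glycerol buffer and was followed by washing, 0.1% formaldehyde crosslinking, proximity ligation (BsaI/T4 ligase, 1 h, 37 °C), PCR amplification and sequencing on an Illumina NextSeq500. Binding signal is the ratio of a hexamer's read frequency for a factor to its frequency for the tag-only sample.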

| Sequence | binding signal |
| --- | --- |
| CCCCAC | 1.19 fold enrichment (6-mer frequency, TF over GST control) |
| GTATGC | 1.11 fold enrichment (6-mer frequency, TF over GST control) |
| TCATTA | 1.09 fold enrichment (6-mer frequency, TF over GST control) |
| TCCCTG | 1.38 fold enrichment (6-mer frequency, TF over GST control) |
| ACTAAG | 1.12 fold enrichment (6-mer frequency, TF over GST control) |
| ACACCC | 1.12 fold enrichment (6-mer frequency, TF over GST control) |
| TCCCGA | 1.52 fold enrichment (6-mer frequency, TF over GST control) |
| CACCTC | 1.09 fold enrichment (6-mer frequency, TF over GST control) |
| AATTCA | 1.3 fold enrichment (6-mer frequency, TF over GST control) |
| GCCTAT | 1.15 fold enrichment (6-mer frequency, TF over GST control) |
| CACCAT | 1.1 fold enrichment (6-mer frequency, TF over GST control) |
| CTTTCG | 1.26 fold enrichment (6-mer frequency, TF over GST control) |
| GTACAC | 1.2 fold enrichment (6-mer frequency, TF over GST control) |
| CTCGAA | 1.17 fold enrichment (6-mer frequency, TF over GST control) |
| CTTACG | 1.15 fold enrichment (6-mer frequency, TF over GST control) |
| TATACC | 1.22 fold enrichment (6-mer frequency, TF over GST control) |
| GGACAT | 1.24 fold enrichment (6-mer frequency, TF over GST control) |
| TAGGAA | 1.29 fold enrichment (6-mer frequency, TF over GST control) |
| GATTTC | 2.07 fold enrichment (6-mer frequency, TF over GST control) |
| ACCTCA | 1.11 fold enrichment (6-mer frequency, TF over GST control) |

| Sequence | binding signal |
| --- | --- |
| ACGATA | 1.09 fold enrichment (6-mer frequency, TF over GST control) |
| TGTCCT | 1.7 fold enrichment (6-mer frequency, TF over GST control) |
| TGCCAT | 1.08 fold enrichment (6-mer frequency, TF over GST control) |
| AATCAT | 1.18 fold enrichment (6-mer frequency, TF over GST control) |
| CTCGGC | 1.34 fold enrichment (6-mer frequency, TF over GST control) |
| CAAGCA | 1.11 fold enrichment (6-mer frequency, TF over GST control) |
| AAACTG | 1.1 fold enrichment (6-mer frequency, TF over GST control) |
| GCTCAT | 1.19 fold enrichment (6-mer frequency, TF over GST control) |
| ACAAGC | 1.02 fold enrichment (6-mer frequency, TF over GST control) |
| CATCAC | 1.11 fold enrichment (6-mer frequency, TF over GST control) |
| AAGCAC | 1.28 fold enrichment (6-mer frequency, TF over GST control) |
| CCCCTG | 1.15 fold enrichment (6-mer frequency, TF over GST control) |
| AACGGC | 1.16 fold enrichment (6-mer frequency, TF over GST control) |
| CCTTTG | 1.31 fold enrichment (6-mer frequency, TF over GST control) |
| CGCCGC | 1.08 fold enrichment (6-mer frequency, TF over GST control) |
| ACACAT | 1.23 fold enrichment (6-mer frequency, TF over GST control) |
| TAAGCC | 1.03 fold enrichment (6-mer frequency, TF over GST control) |
| TGCACG | 1.02 fold enrichment (6-mer frequency, TF over GST control) |
| ACCCCA | 1.04 fold enrichment (6-mer frequency, TF over GST control) |
| TGAATG | 1.21 fold enrichment (6-mer frequency, TF over GST control) |

biological target: T2, ETV3 (Homo sapiens, UniProt P41162-2 1-143); assay: as above; conditions: protein: recombinant; tags: N-terminal GST; dsDNA, one strand shown
T2 sequence: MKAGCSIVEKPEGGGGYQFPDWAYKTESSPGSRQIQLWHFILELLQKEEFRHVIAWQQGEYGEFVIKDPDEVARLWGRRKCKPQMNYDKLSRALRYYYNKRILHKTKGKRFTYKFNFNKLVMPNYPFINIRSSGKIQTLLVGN
Method in brief: as §1

| Sequence | binding signal |
| --- | --- |
| CCCCAC | 1.2 fold enrichment (6-mer frequency, TF over GST control) |
| GTATGC | 1.24 fold enrichment (6-mer frequency, TF over GST control) |
| TCATTA | 1.12 fold enrichment (6-mer frequency, TF over GST control) |
| TCCCTG | 1.26 fold enrichment (6-mer frequency, TF over GST control) |
| ACTAAG | 1.09 fold enrichment (6-mer frequency, TF over GST control) |
| ACACCC | 1.14 fold enrichment (6-mer frequency, TF over GST control) |
| TCCCGA | 1.26 fold enrichment (6-mer frequency, TF over GST control) |
| CACCTC | 1.15 fold enrichment (6-mer frequency, TF over GST control) |
| AATTCA | 1.31 fold enrichment (6-mer frequency, TF over GST control) |
| GCCTAT | 1.21 fold enrichment (6-mer frequency, TF over GST control) |
| CACCAT | 1.05 fold enrichment (6-mer frequency, TF over GST control) |
| CTTTCG | 1.16 fold enrichment (6-mer frequency, TF over GST control) |
| GTACAC | 1.21 fold enrichment (6-mer frequency, TF over GST control) |
| CTCGAA | 1.18 fold enrichment (6-mer frequency, TF over GST control) |
| CTTACG | 1.15 fold enrichment (6-mer frequency, TF over GST control) |
| TATACC | 1.26 fold enrichment (6-mer frequency, TF over GST control) |
| GGACAT | 1.23 fold enrichment (6-mer frequency, TF over GST control) |
| TAGGAA | 1.22 fold enrichment (6-mer frequency, TF over GST control) |
| GATTTC | 1.71 fold enrichment (6-mer frequency, TF over GST control) |
| ACCTCA | 1.18 fold enrichment (6-mer frequency, TF over GST control) |

| Sequence | binding signal |
| --- | --- |
| ACGATA | 1.13 fold enrichment (6-mer frequency, TF over GST control) |
| TGTCCT | 1.47 fold enrichment (6-mer frequency, TF over GST control) |
| TGCCAT | 1.2 fold enrichment (6-mer frequency, TF over GST control) |
| AATCAT | 1.12 fold enrichment (6-mer frequency, TF over GST control) |
| CTCGGC | 1.36 fold enrichment (6-mer frequency, TF over GST control) |
| CAAGCA | 1.16 fold enrichment (6-mer frequency, TF over GST control) |
| AAACTG | 1.07 fold enrichment (6-mer frequency, TF over GST control) |
| GCTCAT | 1.15 fold enrichment (6-mer frequency, TF over GST control) |
| ACAAGC | 1.13 fold enrichment (6-mer frequency, TF over GST control) |
| CATCAC | 1.13 fold enrichment (6-mer frequency, TF over GST control) |
| AAGCAC | 1.19 fold enrichment (6-mer frequency, TF over GST control) |
| CCCCTG | 1.07 fold enrichment (6-mer frequency, TF over GST control) |
| AACGGC | 1.29 fold enrichment (6-mer frequency, TF over GST control) |
| CCTTTG | 1.34 fold enrichment (6-mer frequency, TF over GST control) |
| CGCCGC | 1.09 fold enrichment (6-mer frequency, TF over GST control) |
| ACACAT | 1.2 fold enrichment (6-mer frequency, TF over GST control) |
| TAAGCC | 1.12 fold enrichment (6-mer frequency, TF over GST control) |
| TGCACG | 1.13 fold enrichment (6-mer frequency, TF over GST control) |
| ACCCCA | 1.09 fold enrichment (6-mer frequency, TF over GST control) |
| TGAATG | 1.2 fold enrichment (6-mer frequency, TF over GST control) |

biological target: ETV6 (Homo sapiens, UniProt P41212 1-452); assay: as above; conditions: protein: recombinant; tags: N-terminal GST; dsDNA, one strand shown
Sequence (P41212 whole entry): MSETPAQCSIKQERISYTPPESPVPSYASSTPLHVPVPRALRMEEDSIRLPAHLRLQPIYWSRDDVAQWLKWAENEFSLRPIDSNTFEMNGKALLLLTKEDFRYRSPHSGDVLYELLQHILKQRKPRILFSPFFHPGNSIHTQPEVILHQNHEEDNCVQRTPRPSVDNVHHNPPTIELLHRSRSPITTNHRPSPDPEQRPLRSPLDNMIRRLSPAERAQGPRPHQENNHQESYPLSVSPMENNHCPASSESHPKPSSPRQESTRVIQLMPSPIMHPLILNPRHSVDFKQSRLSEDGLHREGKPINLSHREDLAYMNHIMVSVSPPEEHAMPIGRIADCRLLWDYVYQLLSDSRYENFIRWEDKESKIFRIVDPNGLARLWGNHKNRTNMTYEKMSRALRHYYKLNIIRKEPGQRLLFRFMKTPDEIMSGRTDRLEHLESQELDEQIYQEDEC
Method in brief: as §1

| Sequence | binding signal |
| --- | --- |
| CCCCAC | 1.1 fold enrichment (6-mer frequency, TF over GST control) |
| GTATGC | 1.09 fold enrichment (6-mer frequency, TF over GST control) |
| TCATTA | 1.06 fold enrichment (6-mer frequency, TF over GST control) |
| TCCCTG | 1.31 fold enrichment (6-mer frequency, TF over GST control) |
| ACTAAG | 1.2 fold enrichment (6-mer frequency, TF over GST control) |
| ACACCC | 1.01 fold enrichment (6-mer frequency, TF over GST control) |
| TCCCGA | 1.22 fold enrichment (6-mer frequency, TF over GST control) |
| CACCTC | 1.14 fold enrichment (6-mer frequency, TF over GST control) |
| AATTCA | 1.23 fold enrichment (6-mer frequency, TF over GST control) |
| GCCTAT | 1.19 fold enrichment (6-mer frequency, TF over GST control) |
| CACCAT | 1.04 fold enrichment (6-mer frequency, TF over GST control) |
| CTTTCG | 1.23 fold enrichment (6-mer frequency, TF over GST control) |
| GTACAC | 1.29 fold enrichment (6-mer frequency, TF over GST control) |
| CTCGAA | 1.12 fold enrichment (6-mer frequency, TF over GST control) |
| CTTACG | 1 fold enrichment (6-mer frequency, TF over GST control) |
| TATACC | 1.21 fold enrichment (6-mer frequency, TF over GST control) |
| GGACAT | 1.18 fold enrichment (6-mer frequency, TF over GST control) |
| TAGGAA | 1.37 fold enrichment (6-mer frequency, TF over GST control) |
| GATTTC | 1.8 fold enrichment (6-mer frequency, TF over GST control) |
| ACCTCA | 1.17 fold enrichment (6-mer frequency, TF over GST control) |

| Sequence | binding signal |
| --- | --- |
| ACGATA | 1.18 fold enrichment (6-mer frequency, TF over GST control) |
| TGTCCT | 1.25 fold enrichment (6-mer frequency, TF over GST control) |
| TGCCAT | 1.1 fold enrichment (6-mer frequency, TF over GST control) |
| AATCAT | 1.16 fold enrichment (6-mer frequency, TF over GST control) |
| CTCGGC | 1.37 fold enrichment (6-mer frequency, TF over GST control) |
| CAAGCA | 1.14 fold enrichment (6-mer frequency, TF over GST control) |
| AAACTG | 1.12 fold enrichment (6-mer frequency, TF over GST control) |
| GCTCAT | 1.21 fold enrichment (6-mer frequency, TF over GST control) |
| ACAAGC | 1.09 fold enrichment (6-mer frequency, TF over GST control) |
| CATCAC | 1.13 fold enrichment (6-mer frequency, TF over GST control) |
| AAGCAC | 1.28 fold enrichment (6-mer frequency, TF over GST control) |
| CCCCTG | 1.07 fold enrichment (6-mer frequency, TF over GST control) |
| AACGGC | 1.26 fold enrichment (6-mer frequency, TF over GST control) |
| CCTTTG | 1.17 fold enrichment (6-mer frequency, TF over GST control) |
| CGCCGC | 1.21 fold enrichment (6-mer frequency, TF over GST control) |
| ACACAT | 1.22 fold enrichment (6-mer frequency, TF over GST control) |
| TAAGCC | 1.03 fold enrichment (6-mer frequency, TF over GST control) |
| TGCACG | 1.06 fold enrichment (6-mer frequency, TF over GST control) |
| ACCCCA | 1.02 fold enrichment (6-mer frequency, TF over GST control) |
| TGAATG | 1.22 fold enrichment (6-mer frequency, TF over GST control) |
